AmpC inh detg – AmpC beta-lactamase inhibition with detergent present. 0.041% of 370,000 active. P00811. AmpC hydrolysis of nitrocefin, absorbance 480 nm, 0.01% Triton. Potency, µM (series often up to 114 µM), for inactives: at the highest dose activity change, negative = inhibition, usual class: inhibitors. AID 485294;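 note: potency is the fitted concentration of half-maximal effect; 0% = no-compound wells and -100% = no-enzyme wells; nearly all actives have a fitted effect of over 25% in size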
Target sequence (P00811 whole entry, looked up): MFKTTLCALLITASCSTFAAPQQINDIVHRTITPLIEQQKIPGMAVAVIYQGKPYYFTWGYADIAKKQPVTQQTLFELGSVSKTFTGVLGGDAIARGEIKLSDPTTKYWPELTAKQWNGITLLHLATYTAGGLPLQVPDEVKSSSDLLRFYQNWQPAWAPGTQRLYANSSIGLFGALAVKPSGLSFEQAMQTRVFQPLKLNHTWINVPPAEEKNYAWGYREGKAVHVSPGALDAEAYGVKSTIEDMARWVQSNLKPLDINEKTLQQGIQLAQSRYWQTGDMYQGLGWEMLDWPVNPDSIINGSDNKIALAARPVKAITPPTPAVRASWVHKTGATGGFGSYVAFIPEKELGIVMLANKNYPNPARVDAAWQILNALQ
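20 mM phosphate pH 7.0 + 0.01% (detergent screen) or 0.0001% Triton X-100; 5.3 nM AmpC reagent; cpd preinc 15 min RT; nitrocefin (800 uM stock) to start; A480 q20 s × 4 min; Activity was normalised to no-enzyme and no-compound control wells.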
SARS PLP yeast – inhibitors of SARS-CoV papain-like protease in yeast; S. cerevisiae expressing SARS-CoV PLpro, growth rescue; 0.19% of 330,000 active; AID 485353; Potency, µM (top dose mostly 32.9 µM), without a hit: at the top dose activity, positive = growth rescue, actives largely listed as activators; calls by dose curve; note: potency is the fitted concentration of half-maximal effect; 0% is about no effect; nearly all actives have a fitted effect of over 55% in size
AmpC no deterg – inhibitors of E. coli AmpC beta-lactamase without detergent. AID 485341. Potency, µM (titrated, usually from 57.1 µM), for the others: at the highest dose activity change, negative = inhibition, actives largely listed as inhibitors. 0.52% of 330,000 active. AmpC nitrocefin hydrolysis, absorbance 480 nm, 0.0001% Triton;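 note: potency is the fitted concentration of half-maximal effect; plate controls were no compound for no effect and no enzyme for full effect; nearly all actives have a fitted effect of over 20% in size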
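AmpC (5.3 nM in the dispensed reagent) in 20 mM phosphate pH 7.0 with 0.01% (detergent screen) or 0.0001% Triton X-100 was preincubated with compounds for 15 min at room temperature. Nitrocefin was then added from an 800 uM solution, and hydrolysis was followed at 480 nm.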
Cycloheximide cs – counter-screen hit for Shiga toxin inhibitors, cycloheximide; cell reporter, cycloheximide protein synthesis inhibition counterscreen; 12% of 300,000 active; max response, %; AID 2314; in the data active = max response mostly above about 13%, no sharp cut-off; inactive = mostly below about 14%; note: read at 38.3 µM for the half of the compounds with a filed dose; 0% is about no effect
Shiga inhibitor – Shiga toxin inhibition. Vero cells, Shiga toxin protein synthesis inhibition reporter. inhibition, % at 38.7 µM. 9.2% of 290,000 active; in the data active = inhibition mostly above about 28%, no sharp cut-off; inactive = mostly below about 43%; note: 0% is about no effect
AMA1-RON2 inh – inhibitors of Plasmodium falciparum AMA1-RON2 interaction | AlphaScreen AMA1-biotinylated RON2 peptide binding | Potency, µM (doses to about 58.2 µM), without a hit: at the highest dose activity change, negative = inhibition, most hits filed as inhibitors | 0.2% of 360,000 active | AID 720542;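 note: potency is the fitted concentration of half-maximal effect; 0% = vehicle wells and -100% = peptide control; nearly all actives have a fitted effect of over 45% in size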
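AMA1 (3D7) with his tag at 25 nM final met compounds first, then biotinylated RON2 peptide at 25 nM; detection used donor plus acceptor beads, 10 µg/mL apiece, read by AlphaScreen after 30 min at room temperature.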
Starred values were filed as active, the others as inactive; ? = inconclusive; nt = not tested or not shown; [ ] = remark or other dose. The full list was thinned out, with hits kept by preference. Unless noted, calls come from the whole dose curve; as a rule, active = well fitted curve in the direction sought with a large enough effect; inconclusive = small, poorly fitted or top-dose-only effect, or another doubt; inactive = no such curve, though single readings can be large; an effect the other way counts as inactive or inconclusive.

SMILES	AmpC inh detg	SARS PLP yeast	AmpC no deterg	Cycloheximide cs	Shiga inhibitor	AMA1-RON2 inh
O=C(Nc1ccsc1C(=O)O)c1ccc(Cl)cc1	-8%	-5%	-24%	27*	85*	-1%
COc1cc(OC)c(C(=O)O/N=C(\N)c2ccc(C)cc2)cc1OC	-4%	-8%	23%	15*	11	-9%
O=S(=O)(NCc1cn2ccccc2n1)c1cccs1	3%	-2%	-7%	29*	53*	-6%
O=C(NCCc1ccccc1)c1c(O)c2ccccc2[nH]c1=O	-9%	1%	-6%	3	nt	4%
Cc1cc2c(cc1S(=O)(=O)N1CCOCC1)NC(=O)CO2	-2%	1%	2%	2	-2	-7%
COc1ccc(SCCc2ccncc2)cc1	-1%	1%	2%	-3	-9	7%
CC(C)CC(=O)Nc1nc2ccc(S(C)(=O)=O)cc2s1	1%	-1%	-5%	17*	67*	17%
CC(C=NNC(=O)C(=O)NN=CC(C)=Cc1ccccc1)=Cc1ccccc1	nt	nt	nt	nt	nt	66%
CN(C)C(=S)NC(=O)C12CC3CC(C)(CC(C)(C3)C1)C2	2%	1%	15%	1	-12	78%
COc1cnc(-c2ccccn2)nc1Sc1ccc(C)cc1	8%	?	46%	5	7	5%
CCOc1cccc(/C=C/c2ccc3cccc(O)c3n2)c1O	-10%	-4%	-34%	27*	139*	77%
Nc1nc(CSc2n[nH]c(-c3ccccc3)n2)nc(Nc2ccccc2)n1	-8%	-1%	-49%	-1	-10	-2%
CCc1nnc(NS(=O)(=O)c2ccc(NC(=O)Nc3ccc(OC)cc3)cc2)s1	-13%	0%	-27%	-1	-6	-20%
CNc1nc(-c2ccccc2)[n+](-c2ccc(C)cc2)s1	0%	?	-10%	30*	135*	-25%
Cc1ccc(CNC(=O)CN2C(=O)NC(C)(c3ccc(Cl)cc3)C2=O)cc1 (centres undefined)	-2%	1%	-3%	-1	-2	4%
COc1ccc(C2=NCCn3nc4ccccc4c32)cc1	-5%	-10%	39%	nt	nt	36%
Fc1cccc(-c2nn[nH]n2)c1	-3%	-2%	-13%	-1	-3	-1%
COc1cc(/C=C(/C#N)C(=O)NC(C)c2ccccc2)cc(OC)c1O (centres undefined)	-4%	-1%	15%	-11	-20	-3%
COc1ccc(N2C(=O)CCC2(C(N)=O)c2ccccc2)cc1 (centres undefined)	?	1%	-5%	-5	19	nt
O=[N+]([O-])c1cc(C(F)(F)F)ccc1NCCOc1ccccc1	?	-4%	-27%	48*	31*	-40%
CCSc1nc2ccc(N3C(=O)C4C5C=CC(C5)C4C3=O)cc2s1 (centres undefined)	?	-8%	8%	27*	50*	-2%
O=C(Nc1ccc(-c2cn3c(n2)SCC3)cc1)c1ccco1	8%	-1%	-27%	40*	65*	0%
O=C(N/N=C/c1ccco1)c1ccc(Br)o1	0%	0%	-19%	25*	67*	8%
O=C(COc1ccc(Cl)cc1Cl)NNC(=O)c1cccnc1	1%	1%	-3%	14	26	62%
NS(=O)(=O)c1ccc(CCNC(=O)CCCCCn2c(=S)[nH]c3ccc(Br)cc3c2=O)cc1	?	-1%	18µM*	-1	-10	76%
SMILES	AmpC inh detg	SARS PLP yeast	AmpC no deterg	Cycloheximide cs	Shiga inhibitor	AMA1-RON2 inh
O=C(Nc1ccc(Br)cc1)N1CCc2ccccc2C1	-8%	-11%	-46%	53*	126*	0%
O=C(CCn1c(=S)[nH]c2ccccc2c1=O)NCCCN1CCOCC1	-1%	4%	-7%	-1	-14	4%
O=C(N/N=C\c1ccoc1)c1ccco1	7%	-2%	-9%	35*	61*	42%
Cc1cccc(C)c1NC(=O)c1cc(S(=O)(=O)N2CCc3ccccc32)cn1C	-12%	7%	-29%	-2	-6	6%
CCNC(=S)N/N=C/c1cc(C)ccc1C	-11%	?	-18%	-1	-5	37%
O=C(CSc1nnc(Cc2ccsc2)o1)c1ccccc1	0%	0%	-26%	21*	55	-27%
Cc1cc(C)nc(SCC(=O)N/N=C/c2ccc3c(c2)OCO3)n1	0%	-4%	-2%	39*	60*	10%
O=C(/C=C/c1ccccc1Cl)NCc1cccs1	-3%	-14%	-30%	48*	89*	6%
CN(C)C(=O)c1cccc(-c2cnc3c(NC=O)cc(-c4ccccc4N(C)C)cn23)c1	nt	nt	nt	nt	nt	-10%
CSCCC(NC(N)=O)C(=O)NCc1cccc(Cl)c1 (centres undefined)	?	-1%	-24%	-1	9	16%
O=C(c1ccc(Cn2c(=O)[nH]c3ccccc3c2=O)cc1)N1CCN(c2ccc(Cl)cc2)CC1	-10%	-13%	-1%	-2	-3	-10%
Oc1[nH]c2ccccc2c1N=Nc1nncc2ccccc12	-2%	-3%	21%	35*	60*	15%
Cc1cnc(C(=O)OCC(=O)N2CCN(C(=O)c3ccco3)CC2)cn1	-11%	5%	-12%	-1	1	-2%
COc1cccc(NS(=O)(=O)c2ccc3c(c2)CC(=O)N3)c1	-3%	-12%	-30%	nt	nt	14%
Cc1cccc(NC(=O)c2ccc(F)c(S(=O)(=O)N3CCC4(CC3)OCCO4)c2)c1	5%	0%	-2%	34*	28	9%
Cc1ccc2c(CN3CCC(C)CC3)cc(=O)oc2c1	0%	-7%	2%	53*	151*	6%
Cc1ccc(C(=O)N/C(N)=N/c2nc3ccccc3o2)cc1	4%	5%	-23%	10	23	4%
O=C1CC(c2ccccc2)CN1C(=O)c1ccccc1 (centres undefined)	6%	10%	1%	16*	38	8%
CCCCn1c(=O)c(C(=O)Nc2ccc(C)cn2)c(O)c2ccccc21	-16%	1%	-9%	-1	nt	5%
COc1cccc(S(=O)(=O)N(C)C[C@H]2Oc3ncc(Br)cc3C(=O)N([C@@H](C)CO)C[C@@H]2C)c1	nt	nt	nt	nt	nt	0%
O=C(COC(=O)c1cccc(S(=O)(=O)NCc2ccccc2)c1)c1ccccc1	-7%	16%	-25%	19*	57*	10%
Cc1ccc(CCSc2ccc(F)cc2)cn1	-1%	-1%	-8%	15*	64*	2%
Cc1cc(C(=O)CN2CCCCC2)c(C)n1-c1ccc(F)cc1	-1%	-8%	-12%	37*	56*	0%
Cc1cc2ncc(C(=O)Nc3ccsc3C(=O)O)c(C)n2n1	2%	0%	-16%	18*	20	15%
Cc1ccc(C(=O)Nc2sc(C)c(-c3ccccc3)c2C(N)=O)cc1[N+](=O)[O-]	-8%	5%	-13%	62*	127*	3%
O=C(CN1CCN(CC(=O)Nc2ccccn2)CC1)Nc1ccccn1	-8%	7%	-33%	-3	-10	0%
COC(=O)Cc1ccc(NC(=O)c2ccccc2Cl)cc1	5%	-1%	-9%	28*	35	0%

Bioassay records (PubChem)
